Screening results from PubChem BioAssay.
Dicer processing: inhibitors of human Dicer processing of pre-microRNA. Q9UPY3. cat-ELCCA pre-miR-21 Dicer processing, chemiluminescence; hits give high values. z-score at 25 µM. 47,000 tested, 6% active. AID 1347074; in the data active = z-score above about 3, passing the limit was not always enough;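 also: plate controls were vehicle for no effect and no enzyme for full effect; higher signal means more uncleaved substrate so more Dicer inhibition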
An asterisk follows results filed as active. The entries come from a sample that favours hits as a whole.

SMILES | Dicer processing
Fc1ccc(C2Nc3cccc4cccc(c34)N2)cc1 | -0.77
COc1ccccc1C1C(C(=O)OCC(C)C)=C(C)NC2=C1C(=O)CC(c1ccccc1)C2 (configuration not stated) | 5*
CCCCN(C(C)C)S(=O)(=O)c1ccc(C)cc1 | -0.26
FC(F)(F)c1sc(-c2nc(-c3ccccc3)no2)cc1-c1ccccc1 | 0.96
Cc1cc2nc(-c3cc(N)ccc3Cl)oc2cc1C | -1.8
Cc1ccc(S(=O)(=O)N2CCC(CC3CCN(S(=O)(=O)c4ccc(C)cc4)CC3)CC2)cc1 | 1.5
CCCN1C(=O)C(NC(C)=O)c2cc(C)cc(C)c21 (configuration not stated) | 0.87
CCCCCCc1c(O)c2cccc3c4c(n(c1=O)c23)CCCC4 | -0.52
Cn1c(-c2cccc(Br)c2)cnc1NCc1ccccc1 | 3.8*
CSC(=NC(C)C)NC(C)C | -0.6
COc1ncc(C(=O)NNC(=S)Nc2cccc(C(F)(F)F)c2)cc1[N+](=O)[O-] | 0.3
CCC(C)OC(=O)C1=C(C)NC2=C(C(=O)CC(c3ccccc3)C2)C1c1ccc(N(C)C)cc1 (configuration not stated) | 3.3*
Cc1ccc(-c2nc3n(n2)C(=O)CC(c2ccc4c(c2)OCO4)S3)cc1 (configuration not stated) | -0.11
COc1ccccc1OCC(=O)N(Cc1cccs1)C1CCS(=O)(=O)C1 (configuration not stated) | 0.96
O=C(c1nn2c(c1Cl)NC(c1ccc(Br)cc1)CC2C(F)(F)F)N1CCOCC1 (configuration not stated) | 3.7*
Clc1ccc(SCSc2ccc(Cl)cc2)cc1 | -1.3
CS/C(=C(/C#N)S(=O)(=O)C(C)C)N1CCOCC1 | -1.3
O=C(CC1SC(=Nc2ccccc2)NC1=O)Nc1cc(Cl)ccc1Cl (configuration not stated) | -0.38
CC(=O)n1c2ccccc2c2nc(N)sc21 | -0.55
C=CC(C)N1C(=O)c2ccccc2C1=O (configuration not stated) | 0.45
O=C(O)c1ccc2ccccc2c1-c1c(C(=O)O)ccc2ccccc12 | 1.1
CCN1C(=O)C2(/C(=C(/O)c3ccccc3)C(=O)C(=O)N2CCCN(C)C)c2ccccc21 (configuration not stated) | 3.6*
C=CCOC(=O)C1=C(C)NC2=C(C(=O)CC(C)(C)C2)C1c1cccc(OC)c1 (configuration not stated) | -0.33
Cc1ccccc1NC1=NS(=O)(=O)c2ccccc21 | -2.4
Cc1nc2nc(C)c(Cc3ccccc3C)c(=O)n2[nH]1 | -0.58
SMILES | Dicer processing
CC(C)c1ccc(OCc2nc(-c3ccccc3)no2)cc1 | 1
CC1Cc2cc(/C(O)=C3/C(=O)C(=O)N(CC4CCCO4)C34C(=O)N(C)c3ccccc34)ccc2O1 (configuration not stated) | 1.5
CCn1c(NCc2ccccn2)nc2ccccc21 | 0.67
N=C(N)c1ccc(Cl)cc1 | 3.7*
Fc1ccc(-c2nnn(Cc3cccc(F)c3)n2)cc1 | -0.05
O=C(CSc1nc2ccccc2[nH]1)N1CCc2ccccc21 | 3.1*
O=C(OCCSCc1cc([N+](=O)[O-])cc2c1OCOC2)c1ccc(Cl)cc1 | 0.23
O=C(CSc1nc2ccccc2nc1N1CCCC1)Nc1ccc(Br)cc1 | 2.3
OCC1OC(Nc2ccc(Cl)cc2)C(O)C(O)C1O (configuration not stated) | 3.4*
COC(=O)c1cc2c(s1)-c1cc(Cl)ccc1S(=O)(=O)C2 | -1.2
COc1ccc2c(c1)C(C)CC(C)(C)N2C(=O)CSc1ncn[nH]1 (configuration not stated) | 0.09
O=C(Nc1ccc(Cl)cc1)c1cnc(Sc2ccccc2)cc1C(F)(F)F | -0.03
CC(C)c1ccc(S(=O)(=O)N(C(=O)c2cccnc2)c2ccc3oc(=O)sc3c2)cc1 | 2.7
Cc1ccc(C(=O)c2cc(Cl)cc(Cl)c2)c(C)c1 | -3.2
COc1cccc(/C=C2/SC(=S)N(C)C2=O)c1O | 7.7*
CSc1sc(C(=O)NC(C)(C)C)c(-c2ccc(Cl)cc2)c1C#N | -3.2
Nc1cc(=O)[nH]c(=O)n1-c1ccccc1 | -0.47
C=Cc1c(C)c2cc3nc(cc4[nH]c(cc5nc(cc1[nH]2)C(C)=C5CCC(=O)O)c(CCC(=O)OC)c4C)[C@@]1(C)C3=CC=C(C(=O)OC)C1C(=O)OC (some centres not stated) | -0.12
O=C(COc1ccc(Cl)cc1)Nc1nccs1 | -0.38
O=C(N/C=C/c1ccsc1)Nc1ccccc1C(F)(F)F | 0.6
Cc1cc(C)nc(SCCc2ccncc2)n1 | 3.6*
Cc1nc(N2CCN(c3cccc(Cl)c3)CC2)nc2c1C(=O)CC(c1ccco1)C2 (configuration not stated) | 3*
O=C(Nc1ccccc1)ON=C1CC2CCCC(C1)N2Cc1cccs1 | 2.6
O=C(CN1CCOCC1)NN1CC(=O)N(c2ccccc2)CC1=O | 2.2
CCOC(=O)c1ccc(N2N=C(C)CC2=O)cc1 | -4
SMILES | Dicer processing
CCn1c2ccc(Br)cc2c2cc(Br)cc(Br)c21 | -0.24
CCCCCOC(=O)C1=C(C)NC2=C(C(=O)CCC2)C1c1ccc(OCC)c(OC)c1 (configuration not stated) | 4.2*
c1nc(N2CCCC2)c2c3c(sc2n1)CCCC3 | -0.19
Cn1c(SCc2ccccc2)nnc1-c1csc(Cc2ccsc2)n1 | 0.17
Nc1ccc(Cl)c(-c2nc3ccccc3[nH]2)c1 | 0.01
CN(C)NC(=O)NC(=O)c1ccc(Oc2ccc(Cl)cc2)c([N+](=O)[O-])c1 | 6.2
CC(=O)Nc1nc(-c2ccc3ccccc3c2)cs1 | 0.21
CC(=O)Nc1ccc2nc(NC(C)=O)sc2c1 | 3.2*
Cc1cccc(Cl)c1OC(=O)c1cc(C(C)(C)C)nn1C | -1.1
COc1ccc(N2C(=O)C3C(c4ccccc4)OC4(C(=O)c5ccccc5C4=O)C3C2=O)cc1OC (configuration not stated) | -0.1
COc1ccccc1Nc1nc(-c2c(-c3ccc(Cl)cc3Cl)noc2C)cs1 | -0.17
CC(C)c1ccc(NC(=S)NNC(=O)NC(=O)c2csc([N+](=O)[O-])c2)cc1 | 4.7*
O=C1c2ccccc2C(=O)C1(c1ccccc1)N1CCN(c2ccccn2)CC1 | -0.38
CN(C)C(=S)NC(Cc1ccccc1)c1ccccc1 (configuration not stated) | 0.6
CC1(C)CC(=O)C=C(NC(=O)Nc2ccc(Cl)cc2)C1 | -0.08
COc1ccccc1N1CCN(S(=O)(=O)c2ccc(-c3ccno3)s2)CC1 | 2.2
CCOC(=O)C1=C(C)Nc2nnnn2C1c1ccc(OCc2ccccc2)c(OC)c1 (configuration not stated) | 2.9
N#C/C(=C\Nc1ccc(Cl)cn1)S(=O)(=O)c1ccc(Cl)cc1 | 1.2
Cc1c(O)nc(SCC(=O)N2CCc3ccccc32)n(-c2ccccc2)c1=O | 0.01
COc1ccc(C2/C(=C(/O)c3ccc(Br)cc3)C(=O)C(=O)N2CCO)cc1OC (configuration not stated) | -2.1
Cc1c2c(=O)n(-c3nc4ccccc4s3)nc-2cc(O)n1Cc1ccccc1 | 0.33
CCOC(=O)c1cc2cc(OCc3ccccc3)ccc2[nH]1 | -0.59
COc1ccc(OCCC(=O)N/N=C/C=C/c2ccccc2)cc1 | 0.85
Cc1ccc2c(c1)CCCN2C(=S)Nc1c(C)cccc1C | -0.5
O=C(C1CCCCC1)N(c1ccc2oc(=O)sc2c1)S(=O)(=O)c1cccs1 | 3.7*
SMILES | Dicer processing
CN1C(=O)C2(/C(=C(/O)c3ccc(Cl)cc3)C(=O)C(=O)N2CCCN2CCOCC2)c2ccccc21 (configuration not stated) | 10
C=C(C)Cn1c(-c2ccco2)nc2ccccc21 | -0.77
Cc1ccc2c(c1)-c1cc(C)nn1C(c1ccc(O)cc1O)N2 (configuration not stated) | 3.7*
CCc1cc(C(=O)c2ccc(OC)cc2)c(NC(=O)COc2ccc(Cl)cc2Cl)s1 | 0.37
COc1cc(OC)cc(-c2nc3n(n2)C(c2cc(OC)ccc2OC)C(C(N)=O)=C(C)N3)c1 (configuration not stated) | 1.3
CC1CN=C(c2ccccc2)c2ccccc2C(=O)O1 (configuration not stated) | -0.71
CCc1ccc(C2C(C#N)=C(C)NC3=C2C(=O)CCC3)cc1 (configuration not stated) | 0.32
